These results are taken from PubChem BioAssay (NCI).

Molecules are shown by their SMILES. About 83,000 compounds went through this panel and 20% of them were active in at least one assay; those are over-represented in the sample as a whole.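 In brief: 96-well plates, 48 h treatment, single concentration, percent growth endpoint.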 Active and inactive are the calls of the source. How the source made its calls: active means growth percent below 10; inactive means the rest.

For the assay, the system named is K-562 leukemia. Kind of assay: NCI-60 one-dose screen, 48 h (100 = growth as untreated, 0 = no growth, -100 = all killed). Conditions: 10 µM unless noted.
As to `COC(=O)C[C@](O)(CCCC(C)(C)O)C(=O)O[C@H]1C(OC)=C[C@@]23CCCN2CCc2cc4c(cc2[C@@H]13)OCO4`, the growth is 4.68% (active).

For the molecule `COc1cc(/C=C2\C(=N)N=C(SCc3nc4ccccc4[nH]3)NC2=O)ccc1O`, the growth was 103% (inactive). In the case of `N/C(=N\N=C\c1ccc([N+](=O)[O-])cc1)c1c(N)nc(=S)[nH]c1-c1ccc(Cl)cc1Cl` it was 95% (inactive); in that of `CC1(c2cc3cc(Cl)ccc3oc2=O)NC(=O)c2c(/C=C/C(=O)OC3CC4CCC3(C)C4(C)C)cccc2N1` (stereo unspecified), 21.6% (inactive).

On to `O=C(N=Nc1c(O)[nH]c2ccc(Cl)cc12)c1ccc2nc(-c3ccccc3)[nH]c2c1`, for which the growth was 29.3% (inactive). In the case of `O=C(O)c1cccc(-c2ccc(/C=N/NC(=O)c3[nH]c4ccc(Br)cc4c3-c3ccccc3)o2)c1` it was 65.8% (inactive). The figure for `CC1(C)CC[C@]2(C(=O)Nc3ccccc3)CC[C@]3(C)C(=CCC4[C@@]5(C)C[C@@H](O)[C@H](O)[C@@](C)(CO)C5CC[C@]43C)C2C1` (stereo partly specified) is 33.3% (inactive); for `O=c1[nH]c2ccccc2cc1CSc1cccc(Nc2nccc(-c3ccc4ccccc4c3)n2)c1` it is 64.3% (inactive).

`Clc1cccc(N/N=C/c2c[nH]c3ccc(Br)cc23)n1`: the growth is -26% (active). The figure for `CSc1ccc(NC(=O)c2ccc3nnn(/C(C#N)=C/c4ccccn4)c3c2)cc1` is -5.65% (active). The figure for `Cc1c(C(=O)NNC(=O)c2ccc(Cl)cc2)nnn1-c1ccc(Cl)cc1` is 86.3% (inactive).

`CN(C)c1nc(NCCNS(=O)(=O)c2ccc(C(=O)/C=C/c3ccc(F)cc3)cc2)nc(Nc2ccc(F)cc2)n1`: the growth is -21.9% (active). The figure for `CNC(=O)c1cc(Oc2ccc3nc(NC(=O)Nc4cccc(OC(F)(F)F)c4)sc3c2)ccn1` is 47.1% (inactive); for `CC(C)(C)OC(=O)/C=C/c1cccc2c1C(=O)NC(C)(c1cc3cc(Cl)ccc3oc1=O)N2` (stereo unspecified) it is 17.1% (inactive); for `Cc1ccc(C2CC(c3ccc(S(=O)(=O)NCCNc4nc(Nc5ccc(F)cc5)nc(N(C)C)n4)cc3)=Nc3c(N)nc(N)nc3N2)cc1` (stereo unspecified) it is 8.57% (active). In the case of `CC1=C(C(=O)OC(C)C)C(c2cccc(O)c2)NC(=S)N1` (stereo unspecified) it was 83.2% (inactive). In the case of `C[C@H](Nc1nc(NCCc2ccccc2)nc2ccccc12)c1ccccc1` it was -43.9% (active); in that of `COc1ccc(-c2c(Nn3cnnn3)no[n+]2[O-])cc1`, 30.2% (inactive); in that of `Cn1cc(NC(=O)c2cc(NC(=O)c3ccc(C#Cc4ccccc4)cc3)cn2C)cc1C(=O)NCCCN1CCOCC1`, -41.5% (active). In the case of `COc1cc(NC(=O)c2cccc(C3CCc4c(cc(OC)c(OC)c4OC)O3)c2)cc(OC)c1OC` (stereo unspecified), the growth is 15% (inactive).

As for `Cc1ccc(-n2c(-c3cc4ccccc4nc3Cl)noc2=O)cc1`, the growth was 30.6% (inactive).

In the case of `CC(=O)Oc1ccccc1C(=O)[Se]CC(=O)Nc1cccc(C(F)(F)F)c1`, the growth was 18.6% (inactive).

As to `N#Cc1c(-c2ccccc2Cl)cc(-c2ccc3ccccc3c2)[nH]c1=O`, the growth was 62% (inactive). In the case of `CCCCNC(=S)Nc1ccc(OCc2nc3ccccc3[nH]2)cc1` it was 28.6% (inactive); in that of `COc1ccc(-c2nc3cc(C)ccc3n2CC(=O)N=Nc2c(O)[nH]c3ccccc23)cc1`, 4.42% (active); in that of `COc1ccc(-c2nc3ccc(C(=O)NN4C(=O)c5ccc([N+](=O)[O-])cc5C4=O)cc3[nH]2)cc1`, 102% (inactive). The figure for `O=c1oc2ccccc2cc1-c1csc(N=Nc2c(O)[nH]c3ccc(Cl)cc23)n1` is 104% (inactive); for `CN(C)c1ccnc(CNCCSC2(c3ccccc3)c3ccccc3C=Cc3ccccc32)c1` it is -27.1% (active). In the case of `COc1cc2c(c(OC)c1OC)C(=O)CC(c1cccc(NC(=O)c3cc(NC(=O)[C@@H](N)CO)ccc3C)c1)O2` (stereo partly specified) it was 91.4% (inactive); in that of `O=C(Nc1cccc(-n2cnc3cc(-c4ccc(O)cc4)ccc32)c1)C1CC1`, 12.2% (inactive). With `COc1ccc(C2(SCCNCc3cc(N(C)C)ccn3)c3ccccc3C=Cc3ccccc32)cc1`, the growth is 2.08% (active).

With `N/C(=N\c1nc2ccccc2s1)NC(=O)Nc1ccccc1Br`, the growth is 11.5% (inactive). The figure for `COc1ccc(C2=NN(c3ccccc3)C(c3ccc(OC)c(OCc4ccccc4)c3)C2)cc1OC` (stereo unspecified) is 95% (inactive); for `CC1=C(C(=O)c2ccccc2)C(c2ccc(-n3cncn3)cc2)n2c(nc3ccccc32)N1` (stereo unspecified) it is 74.6% (inactive); for `CN(C)CCCNC(=O)c1cc(NC(=O)c2cc(NC(=O)c3ccc(C#Cc4ccccc4)cc3)cn2C)cn1C` it is -54.9% (active).

Regarding `COc1cccc(/C=C/c2nc3ccccc3c(=O)n2CC(=O)Nc2ccc(Cl)cc2)c1`, the growth is 84.6% (inactive).
